TIM10 inh: growth inhibitors of TIM10 yeast strain; S. cerevisiae TIM10 strain growth, BacTiter-Glo luminescence, 24 h; 1.4% of 330,000 active; inhibition, % at 10 µM; AID 463195;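 active means inhibition of 40% or more at the single tested concentration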;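 further: wild-type TIM10 isogenic control strain grown at permissive 25 °C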
NALP3 yeast inh: blocks the NALP3 inflammasome reconstituted in yeast; Yeast reconstituted NLRP3/ASC/caspase-1, beta-gal luminescence, 24 h; inhibition, % at 10 µM; 0.39% of 330,000 active;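 active means inhibition of 50% or more; inactive means inhibition below 50%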;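 further: plate controls were induced DMSO wells for no effect and uninduced yeast grown without galactose for full effect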
tim23-1 inh: inhibits growth of tim23-1 mutant yeast; S. cerevisiae tim23-1 growth, BacTiter-Glo luminescence, 24 h; inhibition, % at 20 µM; 1.3% of 330,000 active; AID 463212;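 active means growth inhibition of the mutant yeast at or above 50%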;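 further: temperature-sensitive mutant grown at 25 °C; plate controls were DMSO-treated mutant yeast for no effect and medium wells lacking yeast for full effect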
tim10-1 inh: tim10-1 yeast growth inhibition; S. cerevisiae tim10-1 ts strain growth, BacTiter-Glo, 24 h; inhibition, % at 20 µM; 2.2% of 330,000 active;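 active means inhibition of at least 40%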;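 further: mutant grown at 25 °C; 0% = DMSO wells with yeast and 100% = wells holding no yeast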
SKKanGAS inh: blocks kanamycin growth of S. pyogenes SKKanGAS strain; BacTiter-Glo, 6 h; 1.3% of 300,000 active; inhibition, % at 7.5 µM; AID 1662;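 active means mean replicate score, as percent of positive control median, at least 50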;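 further: strain carries kanamycin resistance gene driven by streptokinase promoter and grows in 40 µg/ml kanamycin; loss of luminescence reflects streptokinase promoter inhibition or plain growth inhibition; 0% = median of DMSO wells and 100% = positive control at its reference dose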
NALP1 inh: NALP1 inhibition; S. cerevisiae NALP1/ASC/caspase-1 growth, X-gal OD620, 72 h; inhibition, % at 10 µM; 0.61% of 280,000 active; AID 2071; in the data active means inhibition mostly above about 24%, no sharp cut-off; inactive means mostly below about 32%
* hit, by the source's call; · = no result given. The list is not random: actives were taken first. Their share in the collection is about 4.9%.

SMILES	TIM10 inh	NALP3 yeast inh	tim23-1 inh	tim10-1 inh	SKKanGAS inh	NALP1 inh
N#Cc1ccc(C#Cc2ccc3oc4ccccc4c(=O)c3c2)cc1	-1	3	-4	-3	·	·
Cc1csc(NC(=O)c2ccc(COc3ccccc3)o2)n1	13	31	2	-5	-3	43*
O=C(Nc1nnc(-c2ccco2)o1)c1ccc2ccccc2c1	29	13	5	30	92*	33
COc1ccc(CNCCC(c2ccc(F)cc2)c2ccc(OC)cc2)cc1 (stereo unspecified)	-3	23	3	-2	-7	79*
Cc1ccc(NC(=O)c2cccs2)cc1S(=O)(=O)Nc1cccc(Cl)c1	30	11	49	36	42	9
COc1ccccc1N1CCN(C(=O)c2cn(C)c3ccc(S(=O)(=O)N4CCOCC4)cc3c2=O)CC1	2	2	11	20	-2	8
Cc1ccc(CNC(=O)CN(c2ccc(Cl)cc2)S(C)(=O)=O)cc1	-7	25	23	12	0	7
CC(C)c1ccc(N=C2NN=C(c3cccs3)CS2)cc1	11	23	26	23	11	38*
CCC(C)[C@H](N)c1nnc(SCC(=O)Nc2ccc(C)cc2C)o1 (stereo partly specified)	12	-11	6	14	-4	-6
CC(=O)N1CCN(C(=O)c2cc3ccccc3o2)CC1	-11	-1	1	-19	4	18
CCn1c(=O)c(C(=O)Nc2ccccc2F)c(O)c2ccccc21	-14	16	8	-1	-6	8
CCOC(=O)CCC(=O)O[C@H]1[C@H](O[C@@H]2[C@@H](C)[C@H](O[C@H]3C[C@@](C)(OC)[C@@H](O)[C@H](C)O3)[C@@H](C)C(=O)O[C@H](CC)[C@@](C)(O)[C@H](O)[C@@H](C)C(=O)[C@H](C)C[C@@]2(C)O)O[C@H](C)C[C@@H]1N(C)C	·	·	·	·	105*	92*
COc1ccc(S(=O)(=O)NCC2CCCN(Cc3ccccc3Cl)C2)cc1 (stereo unspecified)	3	-1	17	5	3	16
CCn1c(CNc2ccc(Cl)cc2)nnc1SCc1ccc(Cl)cc1	17	6	44	9	-3	5
O=C1/C(=C/c2cccnc2)CCc2c1[nH]c1ccccc21	35	28	12	30	14	-6
Cc1[nH]c2ccccc2c1C(=O)CN1C(=O)C(=O)N(CCC2=CCCCC2)C1=O	10	18	24	10	·	·
Cc1ccc(S(=O)(=O)N/N=C/c2c[nH]c3ccccc23)cc1	-2	5	8	0	-12	26*
Cc1cc(C)c(-c2noc(C(=O)OC(C)(C)C)c2C(=O)OC(C)(C)C)c(C)c1	-5	-10	6	24	72*	8
COCCCNc1nc(N)c([N+](=O)[O-])c(N2CCCCCC2)n1	-3	25	14	21	15	5
COc1ccc2c(c1)NC(c1cc(Cl)cc(Cl)c1O)c1cccn1-2 (stereo unspecified)	16	14	1	1	·	-7
O=C(O)CNC(=S)N(Cc1ccccc1)Cc1cccs1	-9	2	11	2	·	12
Clc1ccccc1CN1CCN(CCCc2ccccc2)CC1	·	·	·	·	2	22*
CCOC(=O)c1ccc(NC(=O)N2CCOCC2)cc1	13	-8	5	9	0	6
C[C@H]1COc2c(N3CCN(C)CC3)c(F)cc3c(=O)c(C(=O)O)cn1c23	7	4	3	-6	107*	-3
Cc1cc(C)cc(N=C2NC(=O)/C(=C/c3cccs3)S2)c1	13	18	13	7	17	32
SMILES	TIM10 inh	NALP3 yeast inh	tim23-1 inh	tim10-1 inh	SKKanGAS inh	NALP1 inh
COc1ccccc1NS(=O)(=O)c1cccc(NC(=O)Nc2ccc(Cl)cc2)c1	4	15	9	4	55*	-1
Cc1cnc(NC(=O)c2cccs2)s1	12	20	42	33	3	34*
NC(=O)NC(=O)CSc1nc2sc(-c3ccccc3)cc2c(=O)n1-c1ccccc1	31	21	19	-2	62*	-3
Cc1cc(N=Nc2ccc(Cl)cc2)cc(CN2CCOCC2)c1O	30	22	28	29	42	0
O=C(N/N=C/c1cc(Br)ccc1O)Nc1ccccc1	10	14	11	10	8	18
CCOC(=O)c1c(C)n(-c2ccccc2)c2ccc(OCCN(C)C)cc12	7	12	14	24	7	44*
O=S(=O)(Cc1cc(NCc2ccccc2)nc(-c2ccncc2)n1)c1ccccc1	-16	5	-5	2	6	17
CCCc1nnc(NC(=O)CCC(=O)N2CCC(Cc3ccccc3)CC2)s1	12	5	32	35	-15	16
CC(C)C1Cc2c(sc3[nH]c(=S)n(Cc4ccccc4)c(=O)c23)CO1 (stereo unspecified)	15	3	0	31	82*	7
O=C(NCc1cccnc1)c1ccc(NS(=O)(=O)c2cccc([N+](=O)[O-])c2)cc1	-6	-2	14	7	·	·
O=C(CSc1nnc(NC(=O)C2CC(=O)N(c3ccc(F)cc3)C2)s1)NCc1ccco1 (stereo unspecified)	-14	17	1	-17	54*	0
CCOC(=O)N1CCN(Cc2cc(=O)oc3ccc4ccccc4c23)CC1	25	16	35	30	-8	18
COc1cccc(NS(=O)(=O)c2ccc(-n3cccn3)cc2)c1	14	5	18	20	-4	-8
COc1ccc(CN(C)C(=O)c2cc(-c3ccc(OC)c(OC)c3)nc3ccccc23)c(OC)c1	13	18	22	9	9	2
Cc1cc2ncn(C(=O)c3c(-c4c(Cl)cccc4Cl)noc3C)c2cc1C	4	16	6	11	2	-15
CC(=O)C1=C(C)NC(SCC(=O)c2ccc(Cl)c(Cl)c2)=C(C#N)C1c1ccco1 (stereo unspecified)	17	35	29	16	56*	13
CC(CCc1ccc(O)cc1)NCCC(c1ccccc1)c1ccccc1 (stereo unspecified)	1	26	-12	-57	3	22
O=C(NC1CCCC1)C(c1ccccn1)N(Cc1ccccc1F)C(=O)c1csnn1 (stereo unspecified)	-3	5	10	24	-1	11
O=C(COC(=O)c1ccc(Cl)c(Cl)c1)NC1CCCC1	24	17	0	-19	-1	-1
Cc1cc(C)n(Cc2ccc(Cl)cc2Cl)c(=O)c1S(=O)(=O)c1ccccc1	-11	4	14	25	57*	36
CCCCn1c(SCC(=O)OCC)nc2c(sc(=S)n2-c2ccccc2OC)c1=O	21	17	32	32	22	-4
Nc1[nH]n2c(=O)cc(-c3ccccc3)nc2c1N=Nc1ccc2c(c1)OCO2	9	30	3	17	56*	42*
COCc1nnc(NC(=O)c2ccc(S(=O)(=O)N(C)C3CCCCC3)cc2)o1	15	1	6	7	62*	-7
CCOC(=O)C(=NC(C)(C)C)NNc1cc(Cl)ccc1Cl	13	17	25	26	78*	25
CC(=O)N[C@@H](Cc1c[nH]c2ccccc12)C(=O)NC1CCCc2ccccc21 (stereo partly specified)	-12	20	14	17	0	-6

Screens deposited in PubChem by several laboratories.
